NOTCH agonist = agonists of NOTCH signaling | NOTCH signaling luciferase reporter cells, luminescence | activation, % at 2.5 µM | 0.4% of 15,000 active; in the data active = activation above about 2.2%
PME-1 Maybridge = Maybridge compound blocking human PME-1. Q9Y570. 0.5% of 16,000 active. AID 2291. recombinant PME-1, FP-Rh probe fluorescence polarization. inhibition, % at 9 µM; in the data active = inhibition above about 30%
luminol inh ctr = counter-screen for Nox1 inhibitors: inhibitors of luminol chemiluminescence | 0.4% of 16,000 active | inhibition, % at 6.7 µM | HRP/luminol/H2O2 chemiluminescence counterscreen; note: reference of the scale not given here
Nox1 inhibitor = human Nox1 inhibition | AID 1792 | HT29 cells, luminol chemiluminescence ROS | 0.81% of 16,000 active | Q9Y5S8 | inhibition, % at 6.7 µM
Target sequence (Q9Y5S8 whole entry, looked up): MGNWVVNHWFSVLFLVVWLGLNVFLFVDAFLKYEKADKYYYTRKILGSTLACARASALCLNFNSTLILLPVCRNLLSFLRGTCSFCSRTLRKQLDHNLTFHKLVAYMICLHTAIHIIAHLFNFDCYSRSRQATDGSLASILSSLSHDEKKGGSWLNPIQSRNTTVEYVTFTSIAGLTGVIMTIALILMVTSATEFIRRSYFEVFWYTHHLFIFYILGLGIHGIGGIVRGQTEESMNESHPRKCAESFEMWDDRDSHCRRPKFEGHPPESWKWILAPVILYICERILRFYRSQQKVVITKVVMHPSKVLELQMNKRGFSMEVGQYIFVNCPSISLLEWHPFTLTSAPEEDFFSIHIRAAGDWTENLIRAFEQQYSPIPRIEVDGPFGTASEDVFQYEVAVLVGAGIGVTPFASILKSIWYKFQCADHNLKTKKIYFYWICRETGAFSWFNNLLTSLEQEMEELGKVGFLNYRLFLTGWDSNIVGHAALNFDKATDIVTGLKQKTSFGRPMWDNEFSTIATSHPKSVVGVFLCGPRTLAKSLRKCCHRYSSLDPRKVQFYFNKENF
Starred values were filed as active, the others as inactive; x = no result given. Shown are actives, neighbours in structure and some others; about 2.1% of the full set was active somewhere. Cut-off read from the data, not from the text of the source, unless noted: active = inhibition above about 75%; inactive = the rest.

SMILES	NOTCH agonist	PME-1 Maybridge	luminol inh ctr	Nox1 inhibitor
CCOc1c(NN(C)C)c(=O)c1=O	-0.4	6.7	102.3*	3.2
O=C(O)Cc1ccc([N+](=O)[O-])cc1	0.1	2.7	0.7	-39.8
O=C(NNc1nc(-c2cccc([N+](=O)[O-])c2)cs1)c1ccccc1Cl	-0.1	3.8	0.9	75.2*
Cc1cc(=O)n2ncnc2n1CC(=O)NNC(=S)Nc1ccc(Cl)cc1Cl	-0.4	1.2	75.1*	7.5
COc1cc(/C=N/NC(=O)c2cc(C)ccc2[N+](=O)[O-])cc(OC)c1OC	-0.6	-5.3	-1.7	14.3
Cc1ncc(CSc2nccc(=O)[nH]2)c(CO)c1O	-0.8	1.7	-4.5	-23.9
CCOC(=O)c1nc(-c2ccc([N+](=O)[O-])cc2)no1	x	0.4	-1.2	-22.8
CCOC(=O)c1ccc(NC(=S)NC(C)c2ccc(Cl)cc2)cc1 (stereo not given)	-5.8	-99.0	-4.7	31.3
COc1cc(C(=O)NC(C)c2ccccc2)cc(OC)c1OC (stereo not given)	-0.3	-4.3	2.8	-77.2
CCOC(=O)C(=CNNc1ccccc1)C(=O)OCC	-0.7	-0.4	6.5	-19.3
COc1ccc(OC)c(S(=O)(=O)c2ccc([N+](=O)[O-])cc2Cl)c1	-0.8	1.8	3.9	89.4*
S=c1[nH]nc(Cc2ccsc2)n1Cc1ccccc1	0.4	3.0	92.6*	20.9
Cc1ccc2c(c1)CCCN2CC(=O)c1ccc2c(c1)OCCO2	-0.4	2.3	-2.2	-42.4
Cc1nc(-c2ccccc2)sc1C(=O)Nc1ccccc1	-0.2	1.5	0.2	24.3
O=C(Cc1ccc([N+](=O)[O-])cc1)Nc1nccs1	3.0*	3.6	-1.8	0.0
CC(=O)Oc1ccc2ccccc2c1-c1c(OC(C)=O)ccc2ccccc12	0.3	8.4	-3.5	3.4
COc1cc(C(=O)NNC(=O)c2cc(OC)c(OC)c(OC)c2)cc(OC)c1OC	1.0	4.9	-1.9	15.9
N#Cc1c(N)nc2[nH]c(=S)[nH]c(=O)c2c1-c1ccc([N+](=O)[O-])cc1	-5.6	7.6	83.8*	23.6
O=C(N/N=C/c1ccc(O)cc1)N/N=C/c1ccc(O)cc1	0.4	-0.3	-60.8	96.2*
CCOC(=O)N/N=C/c1ccc(O)cc1	0.2	4.0	-13.0	-10.2
CN(C)/C=C(\C(=O)Nc1ccc(F)c(F)c1F)S(=O)(=O)c1ccc(Cl)cc1	0.1	-1.0	-2.7	-6.6
Nc1nnc(Sc2cc3c(cc2[N+](=O)[O-])C(=O)NC3=O)s1	1.1	-2.6	-1.3	76.0*
N#C/C(=C\c1cc(C#Cc2ccccc2)cs1)C(=O)c1cccs1	0.1	3.4	-5.1	10.6
Nc1nc(NC2CCCCNC2=O)n[nH]1 (stereo not given)	-0.2	7.6	62.1	92.5*
NS(=O)(=O)c1ccc(NNC(=O)c2cccs2)cc1	0.0	3.7	-1.0	65.7
SMILES	NOTCH agonist	PME-1 Maybridge	luminol inh ctr	Nox1 inhibitor
CNC(=O)n1nc(C)c(Cc2csc3ccc(Cl)cc23)c1C	-0.2	47.8*	0.2	-12.0
O=C(Cc1ccc([N+](=O)[O-])cc1)Nc1c(F)cccc1F	0.9	1.0	-5.2	9.5
N/C(=N\S(=O)(=O)c1cc(C(F)(F)F)cc(C(F)(F)F)c1)c1cccnc1	0.1	1.8	2.1	-19.8
COC(=O)c1ccc(S(=O)(=O)NNC(=O)c2c(O)c3sccc3[nH]c2=O)n1C	0.1	0.2	78.4*	-30.5
CCOC(=O)c1csc(Nc2ccncc2)n1	-0.5	1.1	1.8	-28.6
O=C(/N=S1\CCC2(C1)OCCO2)Nc1ccc(OC(F)(F)F)cc1 (stereo not given)	-0.9	1.8	-0.5	-28.1
CC(=NCc1ccc2c(c1)OCO2)c1ccccc1O	2.4*	5.9	-7.5	5.3
CCOc1ccccc1Nc1n[nH]c(=S)s1	-0.1	1.3	5.8	88.5*
Cc1cc(=O)n2c([nH]c3ccccc32)c1C#N	0.2	20.1	84.8*	31.5
CNc1ccc(S(=O)(=O)O)cc1	-0.2	1.5	-1.5	-16.2
Cc1nc2ccccn2c(=O)c1Cl	0.3	4.6	-2.3	-13.9
CCOC(=O)C(=CNNc1ccnc2cc(Cl)ccc12)C(=O)OCC	0.1	7.8	3.1	83.7*
Cc1ccc(NC(=O)Nc2ccc(OCc3ccccc3)cc2)cc1NS(C)(=O)=O	x	3.7	-15.8	15.8
O=C(Nc1ccc(N2CCCCC2)cc1)Nc1ccccc1OC(F)(F)F	-0.5	-2.6	1.8	80.2*
COc1cc(NC(C)=O)ccc1/C=N/NC(N)=S	-0.8	5.3	14.1	2.1
CN(C)c1ccc(/C=C(\C#N)c2ccc([N+](=O)[O-])cc2)cc1[N+](=O)[O-]	0.1	-1.3	17.3	-13.9
NS(=O)(=O)c1ccc(NNC(=O)c2c(F)cccc2Cl)cc1	0.2	10.9	3.3	80.7*
